Assay outcomes as filed in PubChem BioAssay.
An excerpt weighted towards active compounds, which were near 2.6% of everything screened.
Cruzain Triton: cruzain (T. cruzi) inhibition with detergent; Potency, µM, inactives show max response, negative = inhibition, most hits filed as inhibitors; hit rate 0.43% among 200,000; P25779; purified cruzain, Z-FR-AMC fluorescence, 0.01% Triton;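 note: plate controls were neutral wells for no effect and buffer without enzyme for full effect; nearly all actives have a fitted effect of over 40% in size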
Target sequence (P25779 123-467 limits assumed): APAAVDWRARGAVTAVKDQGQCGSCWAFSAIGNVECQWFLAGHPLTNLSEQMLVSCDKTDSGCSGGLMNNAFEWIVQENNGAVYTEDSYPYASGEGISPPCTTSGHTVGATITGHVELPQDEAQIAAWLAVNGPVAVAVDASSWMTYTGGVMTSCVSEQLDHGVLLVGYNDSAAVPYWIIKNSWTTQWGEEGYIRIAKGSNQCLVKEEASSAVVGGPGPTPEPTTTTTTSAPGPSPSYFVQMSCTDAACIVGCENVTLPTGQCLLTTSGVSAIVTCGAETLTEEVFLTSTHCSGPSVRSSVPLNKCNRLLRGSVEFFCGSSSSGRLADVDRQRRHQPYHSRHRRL
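Purified cruzain (1.5 nM final) was preincubated with compounds for 15 min at room temperature in 100 mM sodium acetate pH 5.5, 5 mM DTT, 0.01% Triton X-100. Reaction started with 2 uM Z-FR-AMC; AMC fluorescence change over 60 s gave activity.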
Cruzain noTriton: inhibitors of Trypanosoma cruzi cruzain without detergent. Potency, µM, for the others: max response, negative = inhibition, hits mostly inhibitors. P25779. AID 1476. hit rate 2.3% among 200,000. purified cruzain, Z-FR-AMC fluorescence, no detergent;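 note: plate controls were enzyme without inhibitor for no effect and buffer without enzyme for full effect; nearly all actives have a fitted effect of over 40% in size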
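Purified cruzain at 1.5 nM, pre-incubated 15 min with compound at room temperature in 100 mM sodium acetate pH 5.5, 5 mM DTT, 0.00005% Triton X-100. Reaction started with 2 uM Z-FR-AMC; AMC fluorescence increase over 60 s gives rate.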
* marks the source's active call; other numbers are inactive results; ? = inconclusive. Calls come from the whole dose curve; as a rule, active = well fitted curve in the direction sought with a large enough effect; inconclusive = small, poorly fitted or top-dose-only effect, or another doubt; inactive = no such curve, though single readings can be large; an effect the other way counts as inactive or inconclusive. Potency is the fitted concentration of half-maximal effect.

SMILES	Cruzain Triton	Cruzain noTriton
CCc1nc(NCC(C)C)c(C#N)c2c1COC(C)(C)C2	10.9%	-13.5%
Cc1ccn2c(=O)cc(CSc3nnc(C)s3)nc2c1	-3.4%	-2.9%
CCOc1cc(CNC(=O)c2cc(-c3ccc(Cl)s3)nc3ccccc23)ccc1OC	-1.9%	-10.4%
O=C(Nc1ccccc1C(F)(F)F)Nc1cccc2ccccc12	7.9%	25.1µM*
COc1ccc2cc3cc(C(=O)NCc4ccccn4)oc3nc2c1	31.6µM*	?
COc1ccccc1CNc1nc2ccc(C)cc2n2nnnc12	-2.6%	-0.9%
Cc1ccc(CNc2nc(-c3ccco3)nn2S(=O)(=O)c2ccc3ccccc3c2)cc1	-3.0%	?
CC(=O)OCc1nc2ccccc2s1	1.9%	-7.0%
CCN(CC)C(=O)c1sc2c(c1C)c(=O)n(Cc1ccccc1)c(=O)n2Cc1ccccc1C	-1.6%	?
CCOC(=O)c1sc(NC(=O)c2ccc(CC)s2)nc1C	3.8%	15.8µM*
C#CCSc1nc(-c2ccccc2)cc(-c2ccccc2)c1C#N	-5.8%	-27.5%
CCOC(=O)c1ccccc1NC(=O)CSc1cn(CC(=O)N2CCOCC2)c2ccccc12	-1.7%	12.7%
O=C(Nc1cccc(F)c1)C1CCN(c2nc3ccccc3[nH]2)CC1	-0.4%	9.6%
CCc1cccc(C)c1Nc1c(-c2ccccc2)nc2sccn12	-11.6%	-3.2%
COc1ccccc1NC(=O)Cn1c(=O)n(CCc2c[nH]c3ccccc23)c(=O)c2cccnc21	-3.2%	20µM*
Cc1ccc(Cn2ccc(NC(=O)c3cc(-c4ccc(Cl)cc4)on3)n2)cc1	-3.2%	0.6%
O=C1NC(=O)/C(=C/c2ccccc2Oc2ccc(Cl)cc2)S1	1.7%	20µM*
Cc1cccc(Cn2c(=O)n(CC3CCC(C(=O)NC(C)C)CC3)c(=O)c3sccc32)c1 (configuration not stated)	-1.3%	3.0%
O=C(Nc1cc(Cl)ccc1Cl)C1(c2cccs2)CCOCC1	-5.6%	-11.4%
O=C(Nc1nc2c(s1)CCCC2)c1cc(-c2ccncc2)nc2ccccc12	2.0%	?
Cc1ccc(C2C(C#N)=C(N)Oc3n[nH]c(-c4cccs4)c32)cc1 (configuration not stated)	-1.9%	31.6µM*
O=C(CSc1nc2cc(S(=O)(=O)N3CCOCC3)ccc2o1)NC1CCCc2ccccc21 (configuration not stated)	-3.0%	25.1µM*
Cc1cccc2c1-c1sc(C(=O)N(C)c3cccc(Cl)c3)cc1CO2	-3.6%	8.2%
CCc1ccccc1Nc1cc(C(=O)NCCc2ccccc2)c2ccccc2n1	-11.3%	?
COc1ccccc1NC(=O)CSc1nc(-c2cccc(Cl)c2)nc2c1Cc1c(CO)cnc(C)c1O2	-1.8%	8.8%
SMILES	Cruzain Triton	Cruzain noTriton
NC(=S)N/N=C\c1c[nH]c2ccccc12	0.708µM*	0.316µM*
O=C(Nc1ccc2nc(SCC(=O)N3CCCC3)sc2c1)c1cccc(F)c1	-9.7%	?
COc1ccc(N2CCN(C(=O)c3cccn4c(=O)c5ccc(Cl)cc5nc34)CC2)cc1	-0.6%	-1.9%
CC(C)(C)c1ccc(C(=O)OC/C(O)=C(\C#N)c2nc3ccccc3s2)cc1	-3.6%	25.1µM*
CN(C)c1ncc2nc(-c3cc(F)cc(F)c3)c(=O)n(C3CC3)c2n1	2.7%	14.0%
CC(/C=C1\SC(=S)N(NC(=O)c2ccc(C)cc2)C1=O)=C\c1ccccc1	-6.0%	31.6µM*
CC(=O)[C@@]1(O)CC[C@H]2[C@H]3C[C@@H](C)C4=CC(=O)C=C[C@]4(C)[C@@]3(F)[C@@H](O)C[C@]21C	3.1%	2.2%
CN(Cc1ccco1)c1cc(-c2ccoc2)ncn1	-1.5%	1.7%
CCOc1ccc(C2=NC(c3cccs3)=Nc3ccc(C(C)C)cc3N2)cc1	-7.0%	3.16µM*
Cc1ccc2oc3c(c(=O)c2c1)C(c1ccccc1F)N(CCCN(C)C)C3=O (configuration not stated)	-4.0%	8.2%
CSCCC(NC(=O)c1cccc([N+](=O)[O-])c1)c1nc2ccccc2[nH]1 (configuration not stated)	-26.8%	?
COC(=O)c1ccccc1NC(=O)c1cc2ccccn2n1	-1.5%	-16.1%
Cc1ccc(NCc2cccn2-c2nnc(N3CCC(C(=O)NCc4ccc(OC(C)C)cc4)CC3)s2)cc1	-4.3%	-12.6%
Cc1cccc(-n2c(=O)c3c4c(sc3n3c(C)nnc23)CCCC4)c1	6.7%	2.0%
COc1ccc(Br)cc1CNC(=O)C1CCN(c2nnc(-n3cccc3CNc3ccc(C)cc3)s2)CC1	-1.8%	31.6µM*
O=C1C2=C(S[C@@H]3O[C@H](CO)[C@@H](O)[C@H](O)[C@H]3O2)C(=O)c2ccccc21	4.2%	3.7%
O=C1CC(c2ccccc2Cl)Cc2c1cnn2-c1nc2ccccc2s1 (configuration not stated)	-4.0%	12.6µM*
COc1ccc(CNc2oc(/C=C/c3cccc(OC)c3)nc2C#N)cc1	11.3%	?
O=c1[nH]c(/C(Cl)=C/c2cccc(C(F)(F)F)c2)nc2cc(Cl)ccc12	-2.8%	3.16µM*
O=C(CC(c1cccs1)N1Cc2ccccc2C1=O)Nc1ccccc1F (configuration not stated)	-4.8%	0.1%
O=C(Nc1cccc(C(F)(F)F)c1)c1cc(S(=O)(=O)N2CCCC2)c[nH]1	-2.4%	2.0%
CCCCNC(=O)[C@@H](c1ccccc1)N1Cc2ccccc2C1=O	6.5%	5.2%
CCOC(=O)c1ccc(N=C2C(=S)N(c3ccc(C(=O)OCC)cc3)C(=N)N2/N=C/c2ccccc2)cc1	-12.3%	12.6µM*
COc1ccc(-c2nc(SCc3cc(=O)c4cc(C)ccc4[nH]3)n[nH]2)cc1	-3.6%	-12.1%
COc1ccc(N2CCN(Cc3cc(=O)oc4cc(-c5ccccc5)c(O)cc34)CC2)cc1	-0.4%	?
SMILES	Cruzain Triton	Cruzain noTriton
Cc1ccc(NC(=O)CC2Nc3ccccc3NC2=O)cc1C (configuration not stated)	-11.8%	0.1%
Cc1ccc(-c2ccc(=O)n(CC(=O)Nc3ccc(C(C)C)cc3)n2)cc1	-11.6%	-5.3%
Cc1ccc(CNC(=O)c2ccc(Cn3c(=O)c4ccccc4n(CC(=O)Nc4ccc(C)cc4C)c3=O)cc2)cc1	-0.1%	?
O=C(CSc1nnc(-c2ccc(F)cc2)c2ccccc12)Nc1ccccc1	-4.7%	31.6µM*
CC1(C)[C@@H](OC(=O)CCC(=O)O)CC[C@@]2(C)[C@H]1CC[C@@]1(C)[C@H]2C(=O)C=C2[C@H]3C[C@](C)(C(=O)O)CC[C@]3(C)CC[C@@]21C	-7.8%	?
CCOC(=O)c1c(NC(=O)CN2C(=O)NC3(CCC(CC)CC3)C2=O)sc(C)c1-c1ccc(C)cc1 (configuration not stated)	-2.1%	20µM*
Cc1ccc(NC(=S)N(Cc2cccs2)Cc2cc3cc(C)ccc3[nH]c2=O)cc1	-6.2%	15.8µM*
Cc1cccc(CCNC(=O)c2ccc3c(c2)N(Cc2ccccc2F)C(=O)c2ccccc2S3)c1	-2.2%	-80.4%
O=C(Cn1c(-c2cccs2)cc2cc(F)ccc21)NCCc1ccc(Cl)cc1	-1.9%	12.6µM*
COc1ccc(NC(=O)/C(=C\c2ccc(OS(=O)(=O)c3ccc(C)cc3)cc2)NC(=O)c2ccccc2)cc1	2.6%	7.94µM*
O=C(COC(=O)/C=C/c1cccs1)Nc1nc(-c2ccccc2)cs1	-4.5%	?
